Data published in PubChem BioAssay AID588453 (National Center for Advancing Translational Sciences (NCATS), 2011).
In all, about 390,000 compounds went through this assay and about 4,000 (1%) were called active. Not shown: some 4% with an inconclusive outcome. Calls come from the whole dose curve; as a rule, active = well fitted inhibition curve with a large enough effect; inconclusive = small, poorly fitted or top-dose-only effect; inactive = no such curve, though single readings can be large or run the other way. The list comes from a sample in which actives are over-represented; it also holds similar structures and randomly drawn compounds.
% is set by controls: 0 for no effect and ±100 for the full control effect; potency is the fitted concentration of half-maximal effect.
Note: nearly all actives have a fitted effect of over 65% in size.

Each molecule was assayed against Thioredoxin reductase 1, cytoplasmic (Rattus norvegicus) (UniProt O89049) (assay: qHTS Assay for Inhibitors of Mammalian Selenoprotein Thioredoxin Reductase 1 (TrxR1): qHTS). Conditions: recombinant rTrxR1, NADPH fluorescence consumption, selenite substrate; series mostly up to 114 µM; activity change, negative = inhibition: at the top concentration.
Thioredoxin reductase 1, cytoplasmic (Rattus norvegicus), sequence (O89049 whole entry, looked up): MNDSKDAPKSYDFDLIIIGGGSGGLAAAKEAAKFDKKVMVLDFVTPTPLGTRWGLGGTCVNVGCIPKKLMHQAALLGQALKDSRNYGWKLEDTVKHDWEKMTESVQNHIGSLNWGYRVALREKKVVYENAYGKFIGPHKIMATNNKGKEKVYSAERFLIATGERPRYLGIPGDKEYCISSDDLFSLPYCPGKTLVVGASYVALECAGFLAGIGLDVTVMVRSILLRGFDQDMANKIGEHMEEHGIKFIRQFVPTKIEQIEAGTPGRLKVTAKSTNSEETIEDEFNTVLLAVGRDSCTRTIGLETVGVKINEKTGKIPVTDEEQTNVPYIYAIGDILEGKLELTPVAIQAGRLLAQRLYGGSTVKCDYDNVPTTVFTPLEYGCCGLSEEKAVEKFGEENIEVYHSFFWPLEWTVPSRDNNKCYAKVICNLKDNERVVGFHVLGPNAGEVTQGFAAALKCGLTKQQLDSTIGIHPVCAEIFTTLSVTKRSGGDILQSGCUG
Method in brief: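 Rat TrxR1 (90 nM in the dispensed reagent) was pre-reduced with 400 uM NADPH for 5 min at room temperature, then incubated with compound for 15 min. After 400 uM selenite was added, NADPH fluorescence (Ex 340/Em 450 nm) was followed for 8 min.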
With `CCOc1ccc(-c2cc3c(=O)n(CC(=O)NCc4ccc(OC)cc4)ccn3n2)cc1` the “activity change, negative = inhibition” value was 22.5% [at 57.1 µM] (inactive).
`O=C(CSc1nnc(CNC(=O)c2ccccc2)n1-c1ccc(F)cc1)Nc1ccccc1F` was tested, and the “activity change, negative = inhibition” value was 27.2% (inactive).
With `CCOc1ccc(NC(=S)NC(=O)/C=C/c2ccc(OC)cc2)c([N+](=O)[O-])c1` the “activity change, negative = inhibition” value was -2.01% (inactive).
In the case of `Cc1ccc2nc(NC(=O)c3nc(SCc4ccccc4F)ncc3Cl)sc2c1`, the “activity change, negative = inhibition” value is reported as 31.9% (inactive).
For `COc1ccccc1NC(=O)c1cc(C2CC2)nc2c1c(C)nn2-c1ccc(C)cc1`, the “activity change, negative = inhibition” value was 8.82% (inactive).
For `Cc1ccc(C(=O)COC(=O)C(Cc2c[nH]c3ccccc23)NC(=O)c2ccc(Br)cc2)cc1` (centres undefined), the “activity change, negative = inhibition” value was 33.8% [at 57.1 µM] (inactive).
For `CSc1ccccc1N1CCN(CCCCCC(=O)NC2CCCc3ccccc32)CC1` (centres undefined), the “activity change, negative = inhibition” value was 9.9% [at 57.1 µM] (inactive).
With `COc1ccc(NC(=O)c2ccc3nc(CCc4ccccc4)oc3c2)c(OC)c1` the “activity change, negative = inhibition” value was 22.7% [at 57.1 µM] (inactive).
With `Cc1nnc(SCCCCSc2nnc(C)c(=O)[nH]2)[nH]c1=O` the “activity change, negative = inhibition” value was 12.5% [at 11.4 µM] (inactive).
`COc1ccc(-c2nc(C)c(CCNC(=O)c3ccc(C(F)(F)F)cc3)s2)cc1OC` was tested, and the “activity change, negative = inhibition” value was 14.7% [at 57.1 µM] (inactive).
For `COc1cccc(-c2nc(S(=O)(=O)c3ccc(C)cc3)c(NCc3ccccc3)o2)c1`, the “activity change, negative = inhibition” value was 8.09% (inactive).
`COC(=O)C1=C(C)N(C(C)c2ccccc2)C(=O)/C1=C\c1ccco1` (centres undefined) was tested, and the Potency was 28.2 µM (active).
`CCOc1cc(CNC(=O)c2sc3ncnc(N(C)C4CCCCC4)c3c2C)ccc1OC` was tested, and the “activity change, negative = inhibition” value was 16.5% [at 57.1 µM] (inactive).
With `Cc1ccccc1-c1nc(CS(=O)(=O)CC(=O)Nc2cc(Cl)cc(Cl)c2)c(C)o1` the “activity change, negative = inhibition” value was 6.11% (inactive).
In the case of `CC(C)(C)OC(=O)N1CCC(c2c(C(=O)NCCc3ccsc3)cnn2-c2ccc(F)cc2F)CC1`, the “activity change, negative = inhibition” value is reported as 19% (inactive).
In the case of `COc1c(O)ccc2c1CN1CCc3cc4c(cc3C1C2)OCO4` (centres undefined), the Potency is reported as 50.1 µM (active).
For `COCCNc1nnc(SCC(=O)NNC(=O)c2ccco2)s1`, the “activity change, negative = inhibition” value was -14.3% (inactive).
For `Cc1ccc(Cn2cnc3c(cnn3C(C)(C)C)c2=O)c(F)c1`, the “activity change, negative = inhibition” value was 17.2% (inactive).
For `Brc1nc2ncnc(NCc3ccco3)c2[nH]1`, the “activity change, negative = inhibition” value was 24.3% [at 0.0914 µM] (inactive).
`C=CCn1c(=S)[nH]c2scc(-c3ccco3)c2c1=O` was tested, and the Potency was 39.8 µM (active).
In the case of `CCCN1CCC(=O)N(C(CSc2ccc(C)cc2)Cc2ccccc2)CC1` (centres undefined), the “activity change, negative = inhibition” value is reported as -13.5% (inactive).
`COc1cccc(CNC(=O)C(=O)NCC(c2cccs2)S(=O)(=O)c2ccccc2)c1` (centres undefined) was tested, and the activity change, negative = inhibition was 14.7% [at 57.1 µM] (inactive).
For `COc1cccc(-c2nc(CS(=O)(=O)CC(=O)N3CCN(c4cc(C)ccc4C)CC3)c(C)o2)c1`, the “activity change, negative = inhibition” value was -6.98% (inactive).
`CSc1nnc(NC(=O)c2nc(S(=O)(=O)Cc3ccc(C)cc3)ncc2Cl)s1` was tested, and the Potency was 15.8 µM (active).
`CCOc1cccc2c1N[C@@H](c1ccc(C(=O)O)cc1)[C@H]1CC=C[C@@H]21` was tested, and the Potency was 11.2 µM (active).
In the case of `Cc1cccc([C@H]2[C@@H]3C=CC[C@@H](C)[C@@H]3C(=O)N2Cc2ccccc2)c1`, the “activity change, negative = inhibition” value is reported as 1.61% (inactive).
In the case of `O=C(COc1ccccc1C(=O)Nc1ccccc1)Nc1cccc(F)c1`, the “activity change, negative = inhibition” value is reported as 21.1% (inactive).
With `CCc1ccccc1NS(=O)(=O)c1ccc2nc(-c3ccccc3)[nH]c2c1` the “activity change, negative = inhibition” value was 10.8% (inactive).
With `CCC(=O)Nc1nnc(S(=O)(=O)N(CC(C)C)c2ccccc2)s1` the “activity change, negative = inhibition” value was 14.3% [at 57.1 µM] (inactive).
For `O=C1Oc2ccccc2C(=O)/C1=C/c1ccccc1O`, the Potency was 11.2 µM (active).
For `O=C(c1ccc(Oc2ccc(Cl)cc2)c([N+](=O)[O-])c1)N1CCCC1`, the “activity change, negative = inhibition” value was 14.8% (inactive).
`CN(C)c1ccc(/C=C/C=C/c2ccnc3ccccc23)cc1` was tested, and the “activity change, negative = inhibition” value was -12.8% (inactive).
For `CN(C)c1cccc(C(=O)Nc2nc3ccc(S(=O)(=O)NC(C)(C)C)cc3s2)c1`, the “activity change, negative = inhibition” value was 13.9% [at 57.1 µM] (inactive).
In the case of `COc1ccc(NS(=O)(=O)c2cc(NC(=O)CC(=O)c3ccc([N+](=O)[O-])cc3)ccc2C)cc1`, the “activity change, negative = inhibition” value is reported as 8.24% (inactive).
With `COC(=O)c1ccccc1NC(=S)NC(=O)c1ccccc1F` the Potency was 25.1 µM (active).
With `Cc1ccccc1CNC(=O)Cn1c(C)c2cnn(-c3ccccc3)c(=O)c2c1C` the “activity change, negative = inhibition” value was 23.6% (inactive).
`CC(=O)Nc1ccc(N2C(=O)CC(Sc3nccc(C)n3)C2=O)cc1` (centres undefined) was tested, and the “activity change, negative = inhibition” value was 33.8% (inactive).
In the case of `CCC(Sc1nc2n[nH]c(C)c2c(=N)n1-c1ccccc1Cl)C(=O)N(CC)CC` (centres undefined), the “activity change, negative = inhibition” value is reported as -4.73% [at 57.1 µM] (inactive).
`O=C(Nc1ccc(Cl)cc1)c1cnn2c1NC(=C1CC1)C=C2C(F)F` was tested, and the “activity change, negative = inhibition” value was 11.1% (inactive).
`Cc1ccc(OCC(=O)Nc2cccc3c2CCCC3)cc1C` was tested, and the “activity change, negative = inhibition” value was 7.88% (inactive).
In the case of `Cc1cc(C)nc(NNC2=CC(=O)CC(C)(C)C2)n1`, the Potency is reported as 14.1 µM (active).
For `Cc1cc(C)c2c(n1)nn1c(-n3ccnc3)cc(C)nc21`, the Potency was 8.91 µM (active).
`COc1cc(C(=O)NCC(c2ccc(Cl)cc2)N2CCOCC2)cc(OC)c1OC` (centres undefined) was tested, and the “activity change, negative = inhibition” value was 8.59% (inactive).
`CN(C)c1ccc(C=Nc2ccc(/C=C/c3ccnc4ccccc34)cc2)cc1` was tested, and the “activity change, negative = inhibition” value was -22.1% (inactive).
For `O=C(O)C1CC=CC2CCN(C3CCCCC3)C(=O)C21` (centres undefined), the “activity change, negative = inhibition” value was 4.14% (inactive).
`CN(C(=O)CC1C(=O)NCCN1Cc1ccc2ccccc2c1)C1CCOCC1` (centres undefined) was tested, and the Potency was 39.8 µM (active).
In the case of `Cc1csc(NCC(=O)c2c[nH]c3ccccc23)n1`, the “activity change, negative = inhibition” value is reported as 11.7% (inactive).
In the case of `CCOc1ccc(CNC(=O)c2ccc3nc(CC)c(CC)nc3c2)cc1OC`, the “activity change, negative = inhibition” value is reported as 15.6% [at 57.1 µM] (inactive).
In the case of `O=S(=O)(c1ccccc1)c1nc(-c2ccc(Cl)cc2Cl)oc1N1CCCCC1`, the “activity change, negative = inhibition” value is reported as 28.6% [at 57.1 µM] (inactive).
For `CCc1ccc(NC(=O)CCCc2nnc3n(CCCOC)c(=O)c4sccc4n23)cc1`, the “activity change, negative = inhibition” value was 23.7% (inactive).
With `Nc1ncnc2c1c(I)cn2[C@@H]1C[C@H](N)[C@@H](O)[C@H]1O` the “activity change, negative = inhibition” value was 15.3% [at 57.1 µM] (inactive).
In the case of `O=C(Nc1nnc(C2CC(=O)N(c3ccc(Cl)cc3)C2)s1)c1ccco1` (centres undefined), the “activity change, negative = inhibition” value is reported as 35.7% (inactive).
With `Cc1cccc(NC(=O)C2CCN(S(=O)(=O)c3c(C)noc3/C=C/c3ccco3)CC2)c1` the “activity change, negative = inhibition” value was -7.03% (inactive).
`COc1ccc(-c2oc3ncnc(NCCCO)c3c2-c2ccc(OC)cc2)cc1` was tested, and the “activity change, negative = inhibition” value was 4.95% [at 57.1 µM] (inactive).
With `COc1ccc(-c2cc(C(F)(F)F)nc(SCC(=O)N(C)Cc3ccccc3)n2)cc1OC` the “activity change, negative = inhibition” value was 144% (inactive).
`COC(=O)C(CC(C)C)NS(=O)(=O)c1cc(Br)ccc1Br` (centres undefined) was tested, and the “activity change, negative = inhibition” value was 4.6% (inactive).
`CSc1ccccc1NC(=O)CCS(=O)(=O)c1nc(-c2cccs2)cc(C(F)(F)F)n1` was tested, and the Potency was 14.1 µM (active).
`COc1cccc(C(=O)CC(=O)C(=O)Nc2ccc([N+](=O)[O-])cc2C)c1` was tested, and the “activity change, negative = inhibition” value was -9.02% (inactive).
With `Cc1cccc(CS(=O)(=O)c2ncc(Cl)c(C(=O)Nc3ccc(F)cc3)n2)c1` the Potency was 7.94 µM (active).
For `COc1ccc(C(C)=O)cc1COC(=O)Cn1cnc2ccccc2c1=O`, the Potency was 17.8 µM (active).
With `CCC(=O)N1CCc2cc(S(=O)(=O)NC(C(=O)NCCc3ccc(C)cc3)C(C)C)ccc21` (centres undefined) the “activity change, negative = inhibition” value was 19% (inactive).
`COC(=O)C1=C(C)N(C)C(C)=C(C(=O)OC)C1c1cccc(Br)c1` was tested, and the “activity change, negative = inhibition” value was 15.4% [at 57.1 µM] (inactive).
In the case of `CCn1c(/C=C/c2ccc([N+](=O)[O-])o2)nc2ccccc2c1=O`, the Potency is reported as 3.16 µM (active).
For `Cc1ccc(C(=O)NC(=S)Nc2ccc3[nH]c(=O)[nH]c3c2)cc1C`, the activity change, negative = inhibition was 2.89% [at 57.1 µM] (inactive).
